The text below walks through data of publication PMC7826789 (International Journal of Molecular Sciences, 2021).

The structures appear in SMILES notation.
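Note: KINOMEscan scanMAX binding as percent activity remaining versus control; lower means stronger binding.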

This assay deals with T1, TAK1.
T1 construct: gene MAP3K7
As to conditions: Compound Concentration (nM):1000.
Consider `COc1cc(C=NNc2ncnc3c2cnn3-c2ccccc2)ccc1O` [GW513184X], for which the “Percent Control” value is 59%.
To `CCS(=O)(=O)c1ccc(OC)c(Nc2ncc(-c3cccc(OC)c3)o2)c1` [GW580509X] belongs 81%.
As to `Cl.O=C(Nc1ccc(Oc2ccc3[nH]c(NC(=O)c4ccco4)nc3c2)cc1)Nc1cc(C(F)(F)F)ccc1F` [GW683134A], the “Percent Control” value is 9.1%.
For `CN1CCN(C(=O)c2ccc(NC(=O)Nc3ccc(N(C)c4ccnc(Nc5ccc(CS(C)(=O)=O)cc5)n4)cc3)cc2)CC1.Cl` [GW830263A] the value was 25%; for `COc1cc(N2CCN(C(C)C)CC2)ccc1Nc1nc(Nc2ccc(F)cc2C(=O)NC[C@@H](O)CO)c2cc[nH]c2n1` [GSK1392956A], 100%; for `C[C@@H](Oc1cc(-n2cnc3ccc(OC4CCN(C)CC4)cc32)sc1C(N)=O)c1ccccc1Cl` [GSK579289A], 38%.
To `COc1ccc2cc(-c3c(-c4ccncc4)nc(-c4ccc(S(C)(=O)=O)cc4C)n3C)ccc2c1` [SB-633825] belongs 80%; to `COC(=O)Nc1nc2ccc(Oc3ccc(NC(=O)Nc4cc(C(F)(F)F)ccc4F)cc3)cc2s1.Cl` [GW693917A], 5.8%.
For the molecule `CN(C)CCNC(=O)Nc1ccc(N(C)c2ccnc(Nc3ccc(CS(C)(=O)=O)cc3)n2)cc1.Cl` [GW830900A], the “Percent Control” value was found to be 48%.
To `COc1cc(/C=N/Nc2ncnc3[nH]ncc23)ccc1O` [GW578748X] belongs 32%; to `COc1cc2ncn(-c3cc(O[C@H](C)c4ccccc4Cl)c(C(N)=O)s3)c2cc1OC` [GSK237701A], 78%.
For `CN(C)c1cc2c(Nc3ccc4c(cnn4Cc4ccccc4)c3)ncnc2cn1` [GW282974X] the value was 93%.
For `Cl.O=S1CCN(Cc2ccc(-c3ccc4ncnc(Nc5ccc(OCc6ccccc6)c(F)c5)c4c3)o2)CC1` [GW576924A], the “Percent Control” value is reported as 100%.
For `CCc1ccc(Oc2nccc(-c3c(-c4ccc(F)cc4)ncn3C3CCNCC3)n2)cc1` [SB-242719] the value was 96%.
For `Nc1ncnc2occ(-c3ccc(NC(=O)Nc4cc(C(F)(F)F)ccc4F)cc3)c12` [GW770249X] the value was 3.2%; for `Cl.O=C(O[C@H]1CN[C@H](C#Cc2cc3ncnc(Nc4ccc5c(cnn5Cc5ccccc5)c4)c3s2)C1)N1CCOCC1` [GSK200398A], 100%.
To `Cl.c1ccc(Cc2nc3ccc(Nc4ncnc5ccccc45)cc3[nH]2)cc1` [GR269666A] belongs 100%; to `COc1ccc2c(-c3ccnc(Nc4cccc(OC(F)(F)F)c4)n3)cnn2n1` [GW810372X], 95%.
Turning to `COc1cccc(-c2c[nH]c3c(N/N=C/c4ccncc4)ncnc23)c1` [GW814408X], the “Percent Control” value is on record as 100%.
For `CCn1c(-c2nonc2N)nc2c(C#CC(C)(C)O)nc(OCCNC)cc21.Cl` [GSK949675] the value was 85%; for `NS(=O)(=O)c1ccc(Nc2ncc(-c3ccccc3)o2)cc1` [GW572399X], 100%; for `COc1ccc(COc2ccc(Cc3cnc(N)nc3N)cc2OC)cc1` [GW632580X], 97%.
To `CC(C)COC(=O)c1ccc2c(c1)/C(=C/Nc1ccc(S(N)(=O)=O)cc1)C(=O)N2` [GW416981X] belongs 21%; to `Cl.O=C(Nc1ccc(Oc2ccc3[nH]c(NC(=O)c4ccccc4)nc3c2)cc1)Nc1cc(C(F)(F)F)ccc1F` [GW709042A], 58%; to `COc1cccc(-n2ncc3c(N/N=C/c4ccncc4)ncnc32)c1` [GW784752X], 97%.
Regarding `NS(=O)(=O)c1ccc(N/N=C2\C(=O)Nc3ccc(Cl)cc32)cc1` [GW280670X], the “Percent Control” value stood at 81%.
To `O=C(Nc1n[nH]c2nc(-c3ccc(O)cc3)c(Br)cc12)C1CC1` [SB-725317] belongs 95%; to `CC1=C(C(=O)Nc2ccc3[nH]ncc3c2)C(c2ccc3ccccc3c2)CC(=O)N1` (stereo not shown) [GSK270822A], 81%; to `Cc1cc(O)cc(C)c1/C=C/c1cncc(C(N)=O)c1` [GW435821X], 100%.
For `NS(=O)(=O)c1ccc(N/N=C2\C(=O)Nc3ccc(C(=O)NCc4ccncc4)cc32)cc1` [GW300657X] the value was 29%; for `C/C(Nc1ccc(S(N)(=O)=O)cc1)=C1/C(=O)Nc2ccccc21` [GW335962X], 70%; for `CC1=C(C(=O)Nc2ccc3[nH]ncc3c2)C(c2ccc(Cl)c(Cl)c2)CC(=O)N1` (stereo not shown) [GSK299115A], 82%.
For `CCS(=O)(=O)c1ccc(OC)c(Nc2ncc(-c3cccc(F)c3)o2)c1` [GW621970X] the value was 100%.
On to `COc1ccccc1-c1cc(/C=C2\C(=O)Nc3ncc(Br)cc32)cc(Br)c1O` [GW442130X], for which the “Percent Control” value worked out at 81%.
To `NS(=O)(=O)c1ccc(N/N=C2\C(=O)Nc3ccc(C(=O)NCCc4c[nH]cn4)cc32)cc1` [GW300660X] belongs 18%; to `O=C1Nc2ccc(C(=O)c3ccco3)cc2C1=Cc1cc(Cl)c(O)c(Cl)c1` [GW406108X], 30%.
Consider `COc1cc(C)c(N(C)C(=O)CN(C)C)cc1Nc1nc(Nc2cccc(F)c2C(N)=O)c2cc[nH]c2n1` [GSK2219385], for which the “Percent Control” value amounted to 93%.
To `NS(=O)(=O)c1ccc(N/N=C2\C(=O)Nc3ccc(-c4cnco4)cc32)cc1` [GW276655] belongs 32%; to `COc1ccc2[nH]c3c4[nH]c5ccc(OC)cc5c4c4c(c3c2c1)C(=O)NC4=O` [GW296115X], 20%; to `COc1cc2ncnc(Nc3ccc4c(cnn4Cc4ccccc4)c3)c2cc1OC.Cl` [GW282449A], 100%.
